Assay outcomes (PubChem BioAssay)
Most compounds without a hit are left out; they make up all but 11% or so of the library.
HCV inh: HCV inhibition | Huh7.5.1 HCVcc-Cre infection, luciferase reporter, 44 h | 340,000 compounds, 3.4% hits | AID 651820 | Potency, µM (highest dose often 41.8 µM), usual class: inhibitors
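Cells seeded at 1,000/well and cultured 4 h, then compounds added followed by HCVcc-Cre virus (~0.5 moi). After 44 h further culture, luciferase substrate was added, plates held 15 min at room temperature, and luminescence read for 15 sec.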
Pf growth 48h: P. falciparum growth inhibition at 48 hours (one generation). 310,000 compounds, 5.9% hits. Potency, µM (top dose mostly 28.7 µM), hits mostly inhibitors. AID 504832. P. falciparum luciferase growth in erythrocytes, 48 h
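Firefly luciferase activity from engineered P. falciparum reports growth; inhibitors lower the luminescent signal. Cultures contained 2% hematocrit erythrocytes at 0.1% final parasitemia.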
AmpC no deterg: blocks E. coli AmpC beta-lactamase in detergent-free assay; P00811; AmpC nitrocefin hydrolysis, absorbance 480 nm, 0.0001% Triton; Potency, µM (titrated, usually from 57.1 µM), most hits filed as inhibitors; 330,000 compounds, 0.52% hits; also: nearly all actives have a fitted effect of over 20% in size
Target sequence (P00811 whole entry, looked up): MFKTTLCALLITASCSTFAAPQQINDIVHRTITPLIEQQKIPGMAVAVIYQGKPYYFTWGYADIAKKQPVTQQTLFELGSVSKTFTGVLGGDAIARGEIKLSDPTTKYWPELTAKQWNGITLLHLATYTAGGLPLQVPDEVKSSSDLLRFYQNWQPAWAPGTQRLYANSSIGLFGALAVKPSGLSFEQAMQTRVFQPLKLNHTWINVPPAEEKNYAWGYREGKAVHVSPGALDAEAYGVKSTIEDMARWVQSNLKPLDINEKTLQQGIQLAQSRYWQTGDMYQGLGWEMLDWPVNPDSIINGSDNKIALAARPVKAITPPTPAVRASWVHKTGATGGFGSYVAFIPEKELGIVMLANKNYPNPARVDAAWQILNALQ
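20 mM phosphate pH 7.0 + 0.01% (detergent screen) or 0.0001% Triton X-100; 5.3 nM AmpC reagent; cpd preinc 15 min RT; nitrocefin (800 uM stock) to start; A480 q20 s × 4 min; Activity was normalised to no-enzyme and no-compound control wells.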
AMA1-RON2 inh: inhibitors of Plasmodium falciparum AMA1-RON2 interaction | AlphaScreen AMA1-biotinylated RON2 peptide binding | Potency, µM (doses to about 58.2 µM), hits mostly inhibitors | 360,000 compounds, 0.2% hits | AID 720542; also: nearly all actives have a fitted effect of over 45% in size
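AMA1 (3D7) with his tag at 25 nM final met compounds first, then biotinylated RON2 peptide at 25 nM; detection used donor plus acceptor beads, 10 µg/mL apiece, read by AlphaScreen after 30 min at room temperature.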
AmpC inh detg: blocks E. coli AmpC beta-lactamase in detergent assay; AmpC hydrolysis of nitrocefin, absorbance 480 nm, 0.01% Triton; P00811; Potency, µM (titrated, usually from 114 µM), actives largely listed as inhibitors; 370,000 compounds, 0.041% hits; also: nearly all actives have a fitted effect of over 25% in size
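20 mM phosphate pH 7.0 + 0.01% (detergent screen) or 0.0001% Triton X-100; 5.3 nM AmpC reagent; cpd preinc 15 min RT; nitrocefin (800 uM stock) to start; A480 q20 s × 4 min; Activity was normalised to no-enzyme and no-compound control wells.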
Pf growth 96h: inhibits malaria parasite growth, 96 h; 320,000 compounds, 6.9% hits; P. falciparum luciferase reporter growth, 96 h; Potency, µM (doses to about 28.7 µM), usual class: inhibitors; AID 504834
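96 h incubation, 37 C, 5% CO2, of luciferase-reporter P. falciparum-infected RBCs (2% hematocrit, 0.05% parasitemia final) with test compounds; endpoint luminescence.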
Numbers stand for hits; [ ] = remark or other dose. Calls follow the shape of the dose curve; as a rule, active = well fitted curve in the direction sought with a large enough effect; inconclusive = small, poorly fitted or top-dose-only effect, or another doubt; inactive = no such curve, though single readings can be large; an effect the other way counts as inactive or inconclusive.

Cc1sc(NC(=O)c2ccccc2)c(C(c2ccc(Cl)cc2)N2CCN(CCO)CC2)c1C (stereo not drawn) was read as HCV inh inconclusive, Pf growth 48h 8.3µM, AmpC no deterg inactive, AMA1-RON2 inh inactive[11.6 µM], AmpC inh detg inactive and Pf growth 96h 8.3µM.
`CCC(=O)Nc1nc2c(c(=O)[nH]1)CCCC2` gave HCV inh inactive, Pf growth 48h inactive, AmpC no deterg inactive, AMA1-RON2 inh inactive, AmpC inh detg inactive and Pf growth 96h inconclusive.
Clc1ccccc1C1CC(c2ccccc2)Nc2ncnn21 (stereo not drawn) was read as HCV inh inactive, Pf growth 48h inconclusive, AmpC no deterg 40µM, AMA1-RON2 inh inactive, AmpC inh detg inconclusive and Pf growth 96h inactive.
`Cc1ccccc1Cn1c(=O)n(CCCCC(=O)NCc2ccc3c(c2)OCO3)c(=O)c2ccccc21` gave AmpC inh detg inactive.
For COCCNC(=O)CSc1nc2cc3c(cc2c(=O)n1Cc1ccc(C(=O)NCCc2ccc(OC)c(OC)c2)cc1)OCO3 the results were AmpC inh detg inactive.
For O=C(NCC(c1ccco1)N1CCc2ccccc21)C(=O)Nc1ccccc1F (stereo not drawn) the results were HCV inh inconclusive, Pf growth 48h inconclusive, AmpC no deterg inactive, AMA1-RON2 inh inconclusive, AmpC inh detg inactive and Pf growth 96h inactive.
COc1cccc(CCNC(=O)c2cnc3sc(N4CCCC4)nn3c2=O)c1 was read as AmpC inh detg inactive.
CCc1cc(C(c2ccncc2)N2CCN(C)CC2)c(NC(=O)c2ccccc2)s1 (stereo not drawn) was read as HCV inh inactive, Pf growth 48h 13µM, AmpC no deterg inactive, AMA1-RON2 inh inactive, AmpC inh detg inconclusive and Pf growth 96h inconclusive.
Screening Cc1nc(Sc2ccc(Cl)cc2)c(C#N)c(C)c1[N+](=O)[O-] returned HCV inh inactive, Pf growth 48h inconclusive, AmpC no deterg inactive, AMA1-RON2 inh inconclusive, AmpC inh detg inactive and Pf growth 96h 12µM.
Screening CCn1cc(S(=O)(=O)c2ccc(Cl)cc2)c(=O)c2cc(F)c(N3CCOCC3)cc21 returned AmpC inh detg inactive.
For O=C(NCC(=O)N(Cc1ccc(F)cc1)C(C(=O)NC1CCCC1)c1ccco1)c1ccco1 (stereo not drawn) the results were HCV inh inconclusive, Pf growth 48h inactive, AmpC no deterg inactive, AMA1-RON2 inh inactive and AmpC inh detg inactive.
CCCC(=O)NC(Nc1cccc(C(F)(F)F)c1)C(Cl)(Cl)Cl (stereo not drawn) was read as HCV inh inactive, Pf growth 48h inconclusive, AmpC no deterg inactive, AMA1-RON2 inh inactive, AmpC inh detg inactive and Pf growth 96h 1.85µM.
Screening Cc1ccc(S(=O)(=O)N(Cc2ccccc2)c2ccccc2C(=O)Nc2ccccc2C(=O)NCc2ccco2)cc1 returned HCV inh inactive, Pf growth 48h 10µM, AmpC no deterg inactive, AMA1-RON2 inh inactive, AmpC inh detg inactive and Pf growth 96h inconclusive.
Screening C=CCn1c(COc2ccccc2F)nnc1SCC(=O)NC(=O)NCc1ccco1 returned HCV inh inactive, AmpC no deterg inactive, AMA1-RON2 inh inactive, AmpC inh detg inconclusive and Pf growth 96h inactive.
`COc1ccc(N2C(=O)c3ccccc3NC2c2ccc(OC)c(Cn3nnc4ccccc43)c2)cc1` (stereo not drawn) gave HCV inh inactive, Pf growth 48h 12µM, AmpC no deterg inactive, AMA1-RON2 inh inactive, AmpC inh detg inactive and Pf growth 96h 9.3µM.
Cc1cccc(NC(=S)NC2CCCC2)n1 was read as HCV inh inconclusive, Pf growth 48h inactive, AmpC no deterg inactive[2.29 µM], AMA1-RON2 inh inactive, AmpC inh detg inactive and Pf growth 96h inactive.
Cn1c(=O)cc(OCCCC(=O)NCc2ccco2)c2ccccc21 was read as HCV inh inactive, Pf growth 48h inactive, AmpC no deterg inactive, AMA1-RON2 inh inactive, AmpC inh detg inactive and Pf growth 96h 12µM.
Screening Cc1cnn(-c2cc(N/N=C/c3ccccc3F)ncn2)c1 returned HCV inh inactive, Pf growth 48h inactive, AmpC no deterg inactive, AMA1-RON2 inh inactive, AmpC inh detg inconclusive and Pf growth 96h 13µM.
